Experimental data as given in ChEMBL document CHEMBL1961873, “Compounds: GSK PKIS; Assays: Nanosyn kinase panel” (2012).

Legend:
[1] = target: Glycogen synthase kinase-3 beta (Homo sapiens) (UniProt P49841); details: at 1 µM;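 also: reported values are mean percent inhibition of GSK3B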
[2] = target: Homeodomain-interacting protein kinase 1 (Homo sapiens) (UniProt Q86Z02); details: at 0.1 µM
[3] = target: Homeodomain-interacting protein kinase 1 (Homo sapiens) (UniProt Q86Z02); details: at 1 µM
[4] = target: T1, Homeodomain-interacting protein kinase 4 (Homo sapiens) (UniProt Q8NE63); details: at 0.1 µM
T1 sequence (whole entry): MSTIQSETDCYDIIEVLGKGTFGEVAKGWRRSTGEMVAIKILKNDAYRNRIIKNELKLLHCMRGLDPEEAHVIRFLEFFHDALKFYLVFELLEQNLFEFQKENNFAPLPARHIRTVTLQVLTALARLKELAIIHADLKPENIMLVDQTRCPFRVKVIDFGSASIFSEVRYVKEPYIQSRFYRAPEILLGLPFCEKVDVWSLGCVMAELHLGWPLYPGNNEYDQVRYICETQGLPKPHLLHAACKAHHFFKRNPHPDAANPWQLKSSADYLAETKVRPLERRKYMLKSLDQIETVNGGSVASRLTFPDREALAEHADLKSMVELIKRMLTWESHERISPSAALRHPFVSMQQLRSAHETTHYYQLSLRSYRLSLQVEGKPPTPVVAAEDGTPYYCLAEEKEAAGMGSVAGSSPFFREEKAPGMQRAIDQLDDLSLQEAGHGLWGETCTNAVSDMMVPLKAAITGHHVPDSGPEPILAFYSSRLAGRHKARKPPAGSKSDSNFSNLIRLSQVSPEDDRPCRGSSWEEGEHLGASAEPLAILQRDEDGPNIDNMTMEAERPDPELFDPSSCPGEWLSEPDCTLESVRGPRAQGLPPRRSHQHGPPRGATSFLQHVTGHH

[5] = target: T1, Homeodomain-interacting protein kinase 4 (Homo sapiens); details: at 1 µM
[6] = target: Mitogen-activated protein kinase 9 (Homo sapiens) (UniProt P45984); details: at 0.1 µM
[7] = target: Mitogen-activated protein kinase 9 (Homo sapiens) (UniProt P45984); details: at 1 µM
[8] = target: Mitogen-activated protein kinase 1 (Homo sapiens) (UniProt P28482); details: at 0.1 µM
[9] = target: Mitogen-activated protein kinase 1 (Homo sapiens) (UniProt P28482); details: at 1 µM
[10] = target: Mitogen-activated protein kinase 3 (Homo sapiens) (UniProt P27361); details: at 0.1 µM;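 also: each value is a mean inhibition figure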
Chain of Mitogen-activated protein kinase 3 (Homo sapiens) (P27361 whole entry): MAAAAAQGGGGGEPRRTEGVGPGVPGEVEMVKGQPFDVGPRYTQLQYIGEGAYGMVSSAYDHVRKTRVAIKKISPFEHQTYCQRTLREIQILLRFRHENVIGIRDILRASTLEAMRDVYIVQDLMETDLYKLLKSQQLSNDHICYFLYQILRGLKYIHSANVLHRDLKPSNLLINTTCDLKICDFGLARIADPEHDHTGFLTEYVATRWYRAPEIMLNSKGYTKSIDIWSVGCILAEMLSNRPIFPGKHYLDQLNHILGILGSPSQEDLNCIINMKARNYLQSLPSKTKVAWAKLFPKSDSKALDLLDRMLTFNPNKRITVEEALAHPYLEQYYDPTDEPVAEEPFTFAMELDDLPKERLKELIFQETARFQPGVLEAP

Chain of Mitogen-activated protein kinase 1 (Homo sapiens) (P28482 whole entry): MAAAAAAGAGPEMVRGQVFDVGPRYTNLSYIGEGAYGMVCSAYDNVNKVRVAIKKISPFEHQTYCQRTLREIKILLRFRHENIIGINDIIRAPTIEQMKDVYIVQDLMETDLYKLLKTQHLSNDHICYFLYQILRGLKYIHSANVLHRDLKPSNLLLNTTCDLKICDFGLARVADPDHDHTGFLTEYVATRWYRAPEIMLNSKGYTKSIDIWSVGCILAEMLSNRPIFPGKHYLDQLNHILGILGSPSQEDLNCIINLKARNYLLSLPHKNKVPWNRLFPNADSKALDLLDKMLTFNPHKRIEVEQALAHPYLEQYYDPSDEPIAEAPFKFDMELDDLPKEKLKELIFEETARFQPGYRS
Chain of Glycogen synthase kinase-3 beta (Homo sapiens) (P49841 whole entry, looked up): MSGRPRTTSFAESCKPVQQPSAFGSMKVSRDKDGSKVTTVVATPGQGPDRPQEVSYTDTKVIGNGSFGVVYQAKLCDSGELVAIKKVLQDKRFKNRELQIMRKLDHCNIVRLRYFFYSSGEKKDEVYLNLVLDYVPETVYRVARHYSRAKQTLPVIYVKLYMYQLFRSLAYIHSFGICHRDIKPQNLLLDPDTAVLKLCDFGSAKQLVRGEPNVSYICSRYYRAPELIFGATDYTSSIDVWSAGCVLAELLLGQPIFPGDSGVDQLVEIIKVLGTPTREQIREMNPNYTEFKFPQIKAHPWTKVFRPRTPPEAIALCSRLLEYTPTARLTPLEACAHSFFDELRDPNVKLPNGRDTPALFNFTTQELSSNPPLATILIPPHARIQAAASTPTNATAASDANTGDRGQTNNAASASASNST
Chain of Mitogen-activated protein kinase 9 (Homo sapiens) (P45984 whole entry, looked up): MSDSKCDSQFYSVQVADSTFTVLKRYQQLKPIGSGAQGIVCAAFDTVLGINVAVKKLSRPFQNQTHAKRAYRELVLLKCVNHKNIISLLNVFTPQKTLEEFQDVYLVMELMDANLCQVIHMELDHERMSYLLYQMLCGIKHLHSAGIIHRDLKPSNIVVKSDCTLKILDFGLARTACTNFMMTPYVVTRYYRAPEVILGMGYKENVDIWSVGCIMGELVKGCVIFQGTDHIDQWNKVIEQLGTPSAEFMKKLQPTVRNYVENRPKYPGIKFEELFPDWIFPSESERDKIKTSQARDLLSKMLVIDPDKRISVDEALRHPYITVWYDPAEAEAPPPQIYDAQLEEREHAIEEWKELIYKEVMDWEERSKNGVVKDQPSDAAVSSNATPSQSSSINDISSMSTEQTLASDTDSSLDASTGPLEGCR
Chain of Homeodomain-interacting protein kinase 1 (Homo sapiens) (Q86Z02 whole entry, looked up): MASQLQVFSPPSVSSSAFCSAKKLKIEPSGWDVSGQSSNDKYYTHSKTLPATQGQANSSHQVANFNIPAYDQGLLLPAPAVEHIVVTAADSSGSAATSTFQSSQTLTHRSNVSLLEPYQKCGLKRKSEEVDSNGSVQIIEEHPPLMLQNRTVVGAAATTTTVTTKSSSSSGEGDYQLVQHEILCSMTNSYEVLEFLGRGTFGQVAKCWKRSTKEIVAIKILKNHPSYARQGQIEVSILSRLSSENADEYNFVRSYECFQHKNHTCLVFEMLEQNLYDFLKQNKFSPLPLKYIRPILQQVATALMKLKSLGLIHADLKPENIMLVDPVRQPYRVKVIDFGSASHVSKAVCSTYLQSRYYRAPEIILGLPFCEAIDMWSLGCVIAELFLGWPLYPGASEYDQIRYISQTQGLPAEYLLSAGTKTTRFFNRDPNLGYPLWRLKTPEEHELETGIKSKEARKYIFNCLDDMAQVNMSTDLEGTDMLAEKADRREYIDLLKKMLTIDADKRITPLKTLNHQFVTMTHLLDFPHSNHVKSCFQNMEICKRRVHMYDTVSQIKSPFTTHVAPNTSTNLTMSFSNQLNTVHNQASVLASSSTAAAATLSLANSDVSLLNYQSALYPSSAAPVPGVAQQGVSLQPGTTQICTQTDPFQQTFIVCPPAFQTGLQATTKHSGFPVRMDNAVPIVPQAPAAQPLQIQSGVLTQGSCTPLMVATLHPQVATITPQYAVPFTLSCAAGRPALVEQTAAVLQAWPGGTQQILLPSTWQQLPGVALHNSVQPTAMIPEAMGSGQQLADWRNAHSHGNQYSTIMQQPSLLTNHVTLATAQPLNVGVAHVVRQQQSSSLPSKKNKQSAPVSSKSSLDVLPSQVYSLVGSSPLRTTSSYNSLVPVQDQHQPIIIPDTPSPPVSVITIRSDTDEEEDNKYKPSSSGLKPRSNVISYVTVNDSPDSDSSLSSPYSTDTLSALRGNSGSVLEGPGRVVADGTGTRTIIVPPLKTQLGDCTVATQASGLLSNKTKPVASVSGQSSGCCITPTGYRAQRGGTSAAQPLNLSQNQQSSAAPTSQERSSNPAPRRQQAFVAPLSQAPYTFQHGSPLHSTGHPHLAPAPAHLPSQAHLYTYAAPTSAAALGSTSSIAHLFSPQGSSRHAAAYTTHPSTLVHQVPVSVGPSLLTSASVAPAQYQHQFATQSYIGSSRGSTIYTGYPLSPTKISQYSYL

SMILES	inhibition [1] [%]	inhibition [2] [%]	inhibition [3] [%]	inhibition [4] [%]	inhibition [5] [%]	inhibition [6] [%]	inhibition [7] [%]	inhibition [8] [%]	inhibition [9] [%]	inhibition [10] [%]
COc1ccc(-c2oc3ncnc(N)c3c2-c2ccc(NC(=O)Nc3cc(C(F)(F)F)ccc3F)cc2)cc1	15.2	13.5	62	68.7	88.8	7.38	19.9	7.13	6.23	3.48
CC1=C(C(=O)Nc2cc(Cl)c3[nH]ncc3c2)C(c2ccc(C(F)(F)F)cc2)CC(=O)N1 (stereo not given)	2.19	-0.91	-0.78	-0.54	2.16	3.86	2.16	7.37	35.4	6.64
CS(=O)(=O)CCNCc1coc(-c2ccc3ncnc(Nc4ccc(OCc5ccccc5)cc4)c3c2)c1	6.33	-1.59	2.97	0.96	8.92	1.82	2.72	2.46	3.11	3.44
CCOc1ccc2c(-c3ccnc(Nc4cccc(C(F)(F)F)c4)n3)cnn2n1	33.6	21.8	70	10.3	46.2	1.84	1.35	3.23	3.31	2.89
COc1cc2ncn(-c3cc(OCc4ccccc4C(F)(F)F)c(C(=O)N(C)C)s3)c2cc1OC	1.99	-1.93	-0.02	-0.52	2.66	1.07	2.1	-1.73	0.92	-0.18
NS(=O)(=O)c1ccc(N/N=C2\C(=O)Nc3ccc4ncccc4c32)cc1	80.2	19.7	64.7	6.71	40	6.07	33.7	14.9	55.5	6.45
CN1CCC(n2cnc(-c3ccc(F)cc3)c2-c2ccnc(Nc3ccccc3)n2)CC1	34.3	2.6	0.41	0.08	7.29	28	74.7	2.4	5.02	3.96
COc1ccc(CNC(=O)c2ccc(-c3cc(-c4nnc(C)o4)ccc3C)cc2)cc1	13.6	5.43	5.55	7.2	9.71	-0.3	2.51	4.56	-9.41	1.8
c1ccc(COc2ccc(Nc3ncnc4ccc(-c5ccco5)cc34)cc2)cc1	2.25	-3.03	-3.68	0.31	1.89	1.39	1.07	2.65	-3.36	0.95
O=C(Nc1n[nH]c2cc(-c3ccc(F)cc3)ccc12)C1CC1	14.9	-2.89	2.09	0.01	1.78	2.97	3.68	1.79	4.65	1.72
N#Cc1c(NC(=O)c2ccc(F)cc2)sc2c1CCCC2	3.45	-1.95	-1.66	-1.19	-0.61	2.17	2.49	0.39	1.25	-1.04
CC(=O)Nc1cccc(C#Cc2cncnc2Nc2ccc(OCc3cccc(F)c3)c(Cl)c2)c1	4.53	-1.76	-0.76	1.24	4.47	2.12	3.22	2.93	3.14	2.14
[O-][S+]1CCN(Cc2ccc(-c3ccc4ncnc(Nc5ccc(OCc6cccc(F)c6)c(Cl)c5)c4c3)o2)CC1	4.76	-2.75	1.62	0.28	0.6	3.35	1.33	7.21	6.45	5.68
NS(=O)(=O)c1ccc(Nc2ncc(-c3ccccc3)o2)cc1	35.4	9.46	28.8	6.48	24.3	1.48	7.69	2.91	3.4	2.41
COc1cccc(-c2c[nH]c3c(N/N=C/c4ccncc4)ncnc23)c1	83.5	5.99	41.7	10.1	43.2	2.08	8.51	1.55	5.09	1.78
Nc1nc(-c2cccc(Cl)c2)c(-c2ccc3ncccc3n2)s1	7.52	2.34	6.93	2.76	13.9	5.19	13.9	6.28	6.55	5.26
CCNC(=O)O[C@H]1CN[C@H](C#Cc2cc3ncnc(Nc4ccc(OCc5cccc(F)c5)c(Cl)c4)c3s2)C1	8.04	2.47	5.41	2.15	0.62	1.6	4.37	1.5	2.66	0.46

SMILES	inhibition [1] [%]	inhibition [2] [%]	inhibition [3] [%]	inhibition [4] [%]	inhibition [5] [%]	inhibition [6] [%]	inhibition [7] [%]	inhibition [8] [%]	inhibition [9] [%]	inhibition [10] [%]
Cc1ccc2c(-c3ccnc(Nc4ccccc4)n3)c(-c3ccc(F)cc3)nn2n1	66.7	-0.41	7.55	2.12	4.2	44	81.2	4.23	10.5	3.56
COc1ccc2c(-c3ccnc(Nc4cccc(OC(F)(F)F)c4)n3)cnn2n1	73.2	84.8	91.7	51.3	83	1.35	11.4	2.96	7.52	5.36
Cc1cccc(Nc2ncc(-c3ccccc3)o2)c1	12	-1.62	9.25	1.22	8.11	5.28	7.95	3.91	5.08	5.66
CC(C)COC(=O)c1ccc2c(c1)/C(=C/Nc1ccc(S(N)(=O)=O)cc1)C(=O)N2	82.7	-0.11	16.8	-0.32	16.9	0.47	10.8	2.73	31.3	1.07
CCN1CCC(CC(=O)Nc2n[nH]c3nnc(-c4cccc(F)c4F)cc23)CC1	94.4	-3.8	8.59	0.11	3	2.02	-0.48	4.04	2.72	3.44
CCn1c(-c2nonc2N)nc2c(C#CC(C)(C)O)nc(OC[C@H](N)c3ccccc3)cc21	71.2	-1.18	12.3	3.08	6.13	7.43	9.81	2.37	5.04	3.72
COc1cc(/C=N/Nc2ncnc3[nH]ncc23)ccc1O	24.5	9.37	39.4	5.91	23	1.89	5.5	3.68	4.72	2.18
Nc1ncc(-c2cccc(S(N)(=O)=O)c2)c2scc(-c3ccc(F)c(Cl)c3)c12	3.65	0.64	3.02	1.4	4.49	2.92	20.5	6.27	7.98	3.4
Clc1ccc(-c2nn3ncccc3c2-c2ccnc(Nc3ccccc3)n2)cc1	26.2	1.35	3.25	0.5	2.83	16.6	73.4	-0.11	1.18	-0.01
CCn1cc(-c2ccnc3[nH]ccc23)c(-c2cccc(NC(=O)Nc3ccc(OCc4ccccc4)cc3)c2)n1	3.94	-3.5	-1.09	-1.8	-0.81	0.84	1.92	1.51	0.25	1.98
CN1CCC(n2cnc(-c3ccc(F)cc3)c2-c2ccnc(N)n2)CC1	8.08	3.64	24.8	1.91	16.7	2.6	11.3	0.3	2.71	3.88
COc1cc2c(cc1Nc1nc(Nc3ccsc3C(N)=O)c3cc[nH]c3n1)N(C(=O)CN(C)C)CCC2(C)C	17	0.05	7.66	-0.16	6.13	7.73	13.9	4.87	12.2	3.02
COc1ccc(-c2nn3ncccc3c2-c2ccnc(Nc3ccc4c(c3)OCCO4)n2)cc1	5.33	-7.34	-0.07	0.08	-1.16	13	64.6	-0.01	0.95	3.56
CS(=O)(=O)CCNCc1ccc(-c2ccc3ncnc(Nc4ccc(OCc5ccccc5)c(C(F)(F)F)c4)c3c2)o1	3.51	-3.76	-0.23	-0.74	-1.78	2.51	0.92	4.58	5.24	3.56
Fc1cccc(COc2ccc(Nc3ncnc4sc(-c5ccco5)cc34)cc2Cl)c1	4.97	-0.44	5.88	2.99	5.88	1.05	0.94	5.22	5.78	2.39
CCc1nn2ncccc2c1-c1ccnc(NC2CC2)n1	7.53	-1.75	9.32	2.35	20.9	2.47	5.7	1.85	3.78	-0.55
Cc1ccc(O)cc1Nc1ccnc2cc(-c3ccccn3)ccc12	5.65	1.24	5.57	1.19	0.77	2.32	11.5	-0.57	4.7	1.59
